High-throughput results: PubChem BioAssay, Center for Chemical Genomics, University of Michigan
Dicer inh: blocks human Dicer maturation of pre-miR-21 | Q9UPY3 | cat-ELCCA pre-miR-21 Dicer processing, chemiluminescence; hits give high values | z-score at 25 µM | 47,000 tested, 6% active | AID 1347074; in the data active means z-score above about 3, passing the limit was not always enough;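 further: plate controls were vehicle for no effect and no enzyme for full effect; higher signal means more uncleaved substrate so more Dicer inhibition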
Numbers without * were called inactive. The entries come from a sample that favours hits as a whole.

SMILES	Dicer inh
NC(N)=NC(N)=Nc1ccc(F)cc1F	-0.23
Cc1ccc(-c2cnc(NCc3ccc(Cl)cc3)n2C)cc1	3.2*
COc1ccc(C2C(=O)c3ccccc3C2=O)cc1OC	1.4
COC(=O)c1cnc(Oc2ccc(NC(=O)NC(=O)c3c(F)cccc3F)cc2)cc1C(F)(F)F	1.5
Cn1nc(-c2ccccc2)cc1NC(=O)Nc1ccc(OCc2ccccc2)cc1	0.53
FC(F)(F)c1cnc(N2CCN(Cc3c[nH]c4ccccc34)CC2)c(Cl)c1	-1.6
Cn1c(N)c(C(=O)N/N=C/c2ccccc2)sc1=S	-0.88
N#Cc1c(NC(=O)c2ccco2)sc2c1CCCCC2	2.6
CCCCOC(=O)Nc1nnc(CC)s1	0.59
Nc1cccnc1Oc1ccc(F)cc1F	0.34
CCc1ccc(C2C(C(=O)OC(C)C)=C(C)Nc3nc4ccccc4n32)cc1 (centres undefined)	0.24
O=[N+]([O-])c1cc(Cl)c(N2CCCCC2)cc1N1CCCCC1	-0.37
Cc1ccc(CNc2ccc(N3CCOCC3)c(Cl)c2)s1	1.4
Cc1c(C(=O)O)sc2sc(C(=O)O)c(C)c12	0.52
CN1CCN(C(c2ccccc2)c2ccc(Cl)cc2)CC1 (centres undefined)	-0.11
C=CCOc1ccc(C2C(C#N)=C(N)Oc3cc(O)ccc32)cc1Cl (centres undefined)	13
Cc1ccc(S(=O)(=O)Nc2cc(C)ccc2C)cc1	0.42
Cc1cc(Cl)cc2c1C(=O)/C(=C\c1cccnc1)S2	-0.04
COc1cc(C(F)(F)F)nc2ccc(C)c([N+](=O)[O-])c12	0.27
Cc1cccc(/C=C/c2nn3c(-c4ccco4)nnc3s2)c1	3.4*
Cc1cc(C)n(-c2ncnc3c2nnn3Cc2ccccc2Cl)n1	0.19
CSc1sc(-c2nc(C(C)(C)C)cs2)c(C)c1C(C)=O	0.07
OCCSc1nnnn1-c1ccccc1	-1.3
Cc1cc(C)c(S(=O)(=O)Nc2ccc(O)cc2)c(C)c1	1.4
CCn1c(SCC(=O)O)nc2ccccc21	3.1*
SMILES	Dicer inh
Cc1nc(C)c(-c2cnc(NS(=O)(=O)c3cc(C(F)(F)F)cc(C(F)(F)F)c3)nc2)s1	-0.23
O=C(NCC1CCCO1)c1cc2n(n1)C(C(F)(F)F)CC(c1ccc(Br)cc1)N2 (centres undefined)	3.7*
CCOC(=O)C(=O)Nc1sc2c(c1C(=O)OCC)CC(C)(C)OC2	4.8*
O=C(Oc1c(-c2ccccc2)c(=O)n2c3c(cccc13)CCC2)c1cccs1	-1
CSc1sc(C#N)c2c1/C(=N/OC(C)=O)CCC2	-1
S=c1[nH]c(-c2ccccc2)c(-c2ccccc2)o1	-0.11
CCCCCC(C)(C)NC(=O)CN1CCOCC1	-1.1
Cc1[nH][nH]c(=O)c1C(c1ccc(N(C)C)cc1)c1c(C)[nH][nH]c1=O	-5.6
CCOC(=O)C1=C(C)Nc2nc3ccccc3n2C1c1sccc1C (centres undefined)	-0.78
Cc1cc(C)c(NS(=O)(=O)c2cc([N+](=O)[O-])ccc2C)c(C)c1	0.22
CCOC(=O)c1c[nH]c2onc(C)c2c1=O	-0.75
Cc1ccc(S(=O)(=O)Nc2ccc3[nH]cc(Cl)c3c2)cc1	3.1*
NC(=O)COc1ccc(C2c3c(oc4ccccc4c3=O)C(=O)N2c2nncs2)cc1 (centres undefined)	0.83
CC1=C(C(=O)OCc2ccccc2)C(c2ccccn2)C2=C(CC(c3ccc(Cl)cc3)CC2=O)N1 (centres undefined)	1.9
COc1cc(CN2CCN(Cc3ccc(OC)cc3OC)CC2)cc(OC)c1	0.79
O=C(NCC1CCCO1)Nc1ccccc1 (centres undefined)	1.4
N#C/C(=C/c1cccc2ccccc12)C(N)=S	0.13
COc1oc(-c2ccc(C)cc2)nc1C(F)(F)F	4.3*
CC(C)(C)c1cc(C(=O)NNS(=O)(=O)c2ccccc2)n[nH]1	1.2
Cc1nc(-c2ccccc2)nc2sc(C(=O)c3cc4ccccc4o3)c(N)c12	0.03
CCOC(=O)c1c(N/N=C/c2ccc(O)cc2)n[nH]c1C	0.23
NC(=Nc1ccc(F)cc1)SCc1c(Cl)cccc1Cl	2.6
CCOCCOC(=O)C1=C(C)NC2=C(C(=O)CCC2)C1c1ccc(C(=O)OC)cc1 (centres undefined)	4.8*
Nc1ccc(-c2nc3cc(N)ccc3o2)cc1	-0.37
Nc1ccc(Cc2nc3ccccc3[nH]2)cc1	1.3
SMILES	Dicer inh
C=CCSc1nnc(-c2ccc(C(F)(F)F)cn2)s1	-0.1
CCOc1ccc(Oc2nc(NCC(C)C)nc(N3CCOCC3)n2)nn1	5.8*
O=C1COCC(=O)N1CCc1c[nH]c2ccccc12	-1.2
CC(=O)Nc1nc(C)c(-c2csc(Nc3ccc(O)cc3)n2)s1	-2.7
COc1cccc(C(c2c[nH]c3ccccc23)c2c[nH]c3ccccc23)c1	0.33
CCCNC(=O)NNC(=O)c1cccs1	-0.94
O=C(O)CCCc1c[nH]c2ccccc12	0.68
CCCn1c(NCc2cc(C)ccc2O)nc2ccccc21	0.36
